# Tested on: EGFR
# Set-up: species or system human, MV4-11 + K-562 + COLO205 + SK-N-BE2 + OVCAR-8
# Conditions: read-out: apparent Kd; compound concentrations: 100 nM and 1000 nM (sheet 'Samples'), CATDS: 1; n = 1
row,SMILES,potency estimated from few doses
1,CS(=O)(=O)CCN(CC#N)Cc1ccc(-c2ccc3ncnc(Nc4ccc(OCc5cccc(F)c5)c(Cl)c4)c3c2)o1 [GW616030X],244 nM
2,O=C(O)C(F)(F)F.O=C(O[C@H]1CN[C@H](C#Cc2cc3ncnc(Nc4ccc5c(ccn5Cc5cc(F)ccc5F)c4)c3s2)C1)N1CCOCC1 [GSK259178A],277 nM
3,O=C(O[C@H]1CN[C@H](C#Cc2cc3ncnc(Nc4ccc(OCc5cccc(F)c5)c(Cl)c4)c3s2)C1)N1CCOCC1 [GW869810X],72.2 nM
4,CS(=O)(=O)CCNCc1ccc(-c2ccc3ncnc(Nc4ccc(OCc5ccccc5)cc4)c3c2)o1.Cl [GW458787A],34.2 nM

# Same assay, conditions: read-out: apparent Kd; compound concentrations:100 nM and 1000 nM (sheet 'Samples'); n = 1
row,SMILES,potency estimated from few doses
1,Cl.c1ccc(Cc2nc3ccc(Nc4ncnc5ccccc45)cc3[nH]2)cc1 [GR269666A_KCGS],76 nM
2,Cl.O=C(O[C@H]1CN[C@H](C#Cc2cc3ncnc(Nc4ccc5c(cnn5Cc5ccccc5)c4)c3s2)C1)N1CCOCC1 [GSK200398A_KCGS],26.7 nM
3,COc1cc2ncnc(Nc3ccc4c(cnn4Cc4ccccc4)c3)c2cc1OC.Cl [GW282449A],1.29 nM

# — article PMC11062922 (Nature Chemical Biology, 2023)
